# KKLEB tox – cytotoxicity in KKLEB CF airway cells, primary screen, cytotoxicity control for CF NF-kB inhibitor project, cell-based, uHTS, fluorescence assay plates | activity change (cytotoxicity), % at 5 µM | KKLEB CF airway cells viability, ATPlite luminescence, overnight; hits give low values; cells stimulated with P. aeruginosa culture filtrate | 0.36% of 360,000 active;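 active = corrected activity change at or below -50% at 5 µM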
# HIF-2a block – HIF-2a reporter inhibitors, primary screen, luminescence, 786-0 RCC cells. AID 624352, 2012. inhibition, % at 18.8 µM. 786-0 RCC cells HIF-2a reporter, luciferase luminescence, overnight. 0.72% of 360,000 active;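 active = inhibition of the luminescence signal of 40% or more relative to plate controls, in a single-dose primary screen at 18.75 µM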
# TROY NFkB inh – inhibitors of TROY-driven NF-kB signaling, primary screen, Q293 LMP1-TROYcd cells, NF-kB luciferase, uHTS | Q293 LMP1-TROYcd NF-kB luciferase reporter, 4 h | inhibition, % at 10 µM | 0.98% of 360,000 active | AID 1347056, 2019;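 active = compounds whose plate-normalised and pattern-corrected inhibition of the luciferase reporter signal at the single screening dose is 50% or more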
# TWEAK Fn14 block – inhibitors of TWEAK-Fn14 signaling, primary screen, luciferase reporter cells, uHTS. TWEAK-stimulated Fn14 reporter cells, luciferase luminescence, 8 h. inhibition, % at 10 µM. 2% of 360,000 active. AID 1159606, 2016; in the data active = inhibition above about 50%
# Peg3 prom inh – Peg3 promoter-driven luciferase inhibitors, primary screen, cell-based, HeLa, luciferase luminescence | HeLa PEG-Prom luciferase reporter, overnight | inhibition, % at 20 µM | 1.7% of 360,000 active;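 active = inhibition of at least 50% at 20 µM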
# CF NFkB inh – inhibitors of PAF-induced NF-kB signaling, primary screen, cell-based, GFP fluorescence, uHTS | KKLEB NF-kB-GFP reporter, GFP fluorescence overnight | inhibition, % at 5 µM | 0.86% of 360,000 active | AID 588850, 2011;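 active = at least 50% inhibition at 5 µM, scaled per plate between neutral and stimulator controls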;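 note: PAF is a Pseudomonas aeruginosa culture filtrate used as stimulus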
# A number is an active result; - = inactive. The list is not random: actives were taken first. Their share in the collection is about 4%.
SMILES,KKLEB tox,HIF-2a block,TROY NFkB inh,TWEAK Fn14 block,Peg3 prom inh,CF NFkB inh
CC(=O)NCCc1ccc(S(=O)(=O)Nc2ccc3c(c2)OCCO3)cc1,-,-,-,54.7,-,-
O=C1/C(=C/c2ccccc2Cl)SC(=S)N1CCC(=O)N1CCCCC1CCO (stereo not given),-,-,-,-,55,-
O=[N+]([O-])c1cnc(Sc2ccncn2)c([N+](=O)[O-])c1,-,-,-,-,113,-
Cc1nn(-c2ccccc2)c(Cl)c1/C=N/NC(=O)c1ccn[nH]1,-,-,-,50.2,-,-
Cc1cc(SCC(=O)Nc2ccccc2)n2ncc(-c3ccccc3)c2n1,-,-,62.5,-,-,-
COCc1c(C(=O)Nc2ccc3nc(N4CCOCC4)sc3c2)oc2ccccc12,-,-,-,-,51,-
Cc1ccc(S(=O)(=O)/N=C2\C=C(Nc3cccc(C(=O)O)c3)C(=O)c3ccccc32)cc1,-,-,-,94,-,98
O=C(O)c1ccc(N/N=C/c2cccc(C(F)(F)F)c2)cc1,-,-,-,-,-,-
COc1ccc(Cl)cc1NS(=O)(=O)c1ccc(S(=O)(=O)N2CCCC2)cc1,-,-,-,-,-,-
O=C(NN=C1CCCC1)c1n[nH]c2c1CCC2,-,-,-,-,-,-
CN=c1scc(C)n1/N=C/c1cc(Br)c(O)c(Br)c1,-,-,-,-,-,-
Cc1cccnc1NC(=O)C1CCN(S(=O)(=O)c2ccc3ccccc3c2)CC1,-,-,-,-,-,-
Cc1ccc(S(=O)(=O)N(C(=O)c2ccncc2)c2ccc(OC(=O)c3ccncc3)cc2)c(C)c1,-50,-,-,50,52,72
C/C(=N\Nc1cccc2cccnc12)c1ccccn1,-,-,-,70,-,-
Cc1nnsc1C(=O)N/N=C/c1ccccc1,-,-,-,-,-,-
COc1ccc(OCCN2CCC(C(=O)NC(c3ccccc3)c3ccc4ccccc4n3)CC2)cc1 (stereo not given),-,-,-,-,-,-
CC(C)[C@H](N)c1nnc(SCc2ccc(Cl)cc2)o1,-,-,-,-,-,-
O=C(Nc1cccc([N+](=O)[O-])c1)c1ccc([N+](=O)[O-])o1,-,-,-,-,-,70
Cc1nn(-c2ccccc2)c(C)c1/C=N/NC(=O)c1cc(-c2ccc(Cl)s2)[nH]n1,-,-,-,59,-,-
Cc1ccc(S(=O)(=O)Nc2ccc(O)c(Sc3ncn[nH]3)c2)cc1,-,-,-,-,-,-
CN(C)S(=O)(=O)c1ccc(-c2csc(N/N=C/c3ccco3)n2)cc1,-,-,71,104,61,-
Cc1ccccc1CN1C(=O)[C@@H]2Cc3c([nH]c4ccccc34)C(C)(C)N2C1=O,-,-,-,-,-,-
COc1cc(C(=O)Nc2nc(-c3cccs3)cs2)cc(OC)c1OC,-,-,-,56,-,-
O=C(NC(NC(=S)Nc1c(Cl)cccc1Cl)C(Cl)(Cl)Cl)c1cccc([N+](=O)[O-])c1 (stereo not given),-,-,-,60,52,-
CCOc1ccc(-c2cc(C(=O)NCCCn3ccnc3)c3ccccc3n2)cc1,-,-,-,-,-,-
SMILES,KKLEB tox,HIF-2a block,TROY NFkB inh,TWEAK Fn14 block,Peg3 prom inh,CF NFkB inh
O=C(CCl)NC(=O)NC12CC3CC(CC(C3)C1)C2,-,-,-,-,63.1,-
C=C(C)COc1ccc2c(c1)CCC1C2CCC2(C)C(=O)C(=NO)CC12 (stereo not given),-,-,-,-,71,64
O=C1C(C2=NC(c3ccccn3)C3C(=O)N(c4ccc(Cl)cc4Cl)C(=O)C23)=C(O)c2ccccc21 (stereo not given),-,-,-,-,51,53
COCCN(CC(=O)Nc1ccccc1)S(=O)(=O)c1ccc(S(=O)(=O)N2CCCC2)cc1,-,-,-,-,-,-
Cn1c(SCC(=O)NCc2ccco2)nnc1-c1cccs1,-,-,-,-,-,-
CCc1noc(C)c1C(=O)N1CCCC(Nc2cccc(F)c2)C1 (stereo not given),-,-,-,-,-,-
COC(=O)c1c(NC(=O)CCl)sc(C(=O)N2CCOCC2)c1C,-,-,-,-,-,50
CC(=NNC(=S)SCc1ccccc1)c1ccccn1,-,-,-,-,93.9,-
N/C(=N/OC(=O)c1ccccc1Cl)c1ncc([N+](=O)[O-])s1,-,-,-,50,-,-
CCn1cc(CNC(=O)c2ccc3nc(Cc4ccccc4F)oc3c2)cn1,-,-,-,-,-,-
Cc1cc(-n2c(C)cc(C(=O)CSc3nnnn3-c3ccc(Cl)cc3)c2C)no1,-68,-,-,-,-,51
N#Cc1ccc(C(=O)Nc2nc3ccccc3[nH]2)cc1,-,-,-,-,-,-
CCCc1nnc(NC(=O)Cn2c(=O)sc3ccccc32)s1,-,-,-,-,-,-
CC1(Cc2ccc(OC(F)(F)F)cc2)C(=O)Nc2ccc(S(=O)(=O)NC3CCCCC3)cc21 (stereo not given),-,-,52,78,-,-
CCOc1ccccc1C1C2=C(COC2=O)Nc2cc3c(cc21)OCO3 (stereo not given),-,-,-,-,-,53.6
Cc1ccc2nc(/C(C#N)=C/c3cn[nH]c3-c3ccc(F)cc3)[nH]c2c1,-,-,-,59,-,-
CC1=C(C(=O)Nc2ccccc2)C(c2ccc(C)cc2)N=C(Nc2nc3ccccc3o2)N1 (stereo not given),-,-,-,-,76.7,-
CCc1nn2cc(-c3ccccc3)nc2s1,-,-,84.1,93.3,-,-
O=[N+]([O-])c1cc(Cl)c(O)c2ncccc12,-,-,-,-,57,-
O=C(NCc1ccco1)/C(=C\C=C\c1ccccc1)NC(=O)c1ccccc1Br,-,-,70,-,-,-
COc1ccc(C(=O)OCC2CC(c3ccccc3)N(C)O2)cc1 (stereo not given),-,-,-,-,-,-
Cn1nc(C(F)(F)F)c2cc(C(=O)Nc3ccc(C(F)(F)F)cc3)sc21,-,-,51,-,-,-
O=C(N/N=C/c1ccc2c(c1)OCO2)c1sc2cc(Cl)ccc2c1Cl,-,-,-,-,-,-
COc1cc(/C=C/C(=O)OCC(=O)NCCc2ccccc2)ccc1OC(F)F,-,-,-,-,-,-
COc1ccc(OC)c(S(=O)(=O)N2CCN(c3ccccc3)CC2)c1,-,-,-,-,-,-
Cc1cc(S(=O)(=O)N2CCCC2)ccc1OCC(=O)NCc1ccco1,-,-,-,-,-,-
COCCN1Cc2c(sc(C)c2C)N(C(=O)c2ccccc2)C1,-,-,-,-,-,-
